Most compounds without a hit are left out; they make up all but 4.2% or so of the library.
MITF act: increases MITF-driven TRPM1 promoter luciferase signal; SK-MEL-5 TRPM1-promoter luciferase, 24 h; % of positive control, neutral wells = 0; activation, % at 12.5 µM; 300,000 tested, 0.75% active;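 active means mean activation of at least 80% with every replicate also reaching 80%; inconclusive means mean reaches 80% but some replicate falls short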;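 further: 0% = neutral control wells and 100% = parthenolide positive control wells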
Wnt bcat act: activates Wnt/beta-catenin signaling in a reporter cell assay; activator, plate reader; activation, % at 9.35 µM; 300,000 tested, 1.2% active; in the data active means activation above about 30%, passing the limit was not always enough; inconclusive means no clear call, values can overlap the other calls;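 further: 0% = neutral control wells and 100% = positive control wells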
FXN GAA850 act: activators of GAA850 frataxin (FXN) promoter; HEK293 lucGAA850 FXN promoter luciferase reporter, 24 h; percent of 10 µM SAHA response; activation, % at 6 µM; 360,000 tested, 0.56% active;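 active means activation above the average of all compounds screened plus 3 SD, cutoff fixed separately per campaign, cut at about 7.5% in these data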;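 further: 0% = DMSO wells and 100% = 10 µM SAHA wells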
AHR activator: activates the human aryl hydrocarbon receptor; AID 2796; AHR-responsive luciferase reporter cells, luminescence; P35869; activation, % at 5 µM; 320,000 tested, 2.5% active; in the data active means activation above about 47%;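 further: 0% = vehicle wells and 100% = reference agonist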
Target sequence (P35869 whole entry, looked up): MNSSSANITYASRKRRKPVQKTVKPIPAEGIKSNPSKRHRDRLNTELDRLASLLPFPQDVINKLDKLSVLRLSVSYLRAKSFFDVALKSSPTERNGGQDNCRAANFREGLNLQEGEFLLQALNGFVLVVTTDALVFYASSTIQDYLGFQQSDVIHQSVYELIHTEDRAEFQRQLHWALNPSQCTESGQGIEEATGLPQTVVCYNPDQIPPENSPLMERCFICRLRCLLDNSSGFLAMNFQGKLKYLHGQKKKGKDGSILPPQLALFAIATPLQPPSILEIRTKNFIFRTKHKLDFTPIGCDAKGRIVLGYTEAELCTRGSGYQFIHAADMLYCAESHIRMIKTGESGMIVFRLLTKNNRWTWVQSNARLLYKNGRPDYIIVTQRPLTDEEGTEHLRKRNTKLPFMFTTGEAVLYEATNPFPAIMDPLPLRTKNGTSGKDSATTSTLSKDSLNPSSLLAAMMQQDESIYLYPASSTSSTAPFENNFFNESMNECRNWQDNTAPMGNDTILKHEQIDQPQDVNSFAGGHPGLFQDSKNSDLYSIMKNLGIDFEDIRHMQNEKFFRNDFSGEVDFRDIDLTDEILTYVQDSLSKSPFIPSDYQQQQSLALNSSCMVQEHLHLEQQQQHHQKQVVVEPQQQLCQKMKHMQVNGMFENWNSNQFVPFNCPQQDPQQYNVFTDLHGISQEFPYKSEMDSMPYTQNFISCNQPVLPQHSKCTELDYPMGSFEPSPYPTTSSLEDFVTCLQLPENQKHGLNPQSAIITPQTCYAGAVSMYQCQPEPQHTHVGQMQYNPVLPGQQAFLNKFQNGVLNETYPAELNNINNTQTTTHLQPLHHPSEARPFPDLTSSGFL
esBAF inh: inhibitors of esBAF chromatin remodeling in mouse ES cells; Bmi1-luciferase knock-in reporter, 24 h; 100% = twice the neutral-well signal; reporter increase, % at 12.5 µM; 350,000 tested, 2% active; AID 602393; in the data active means activation above about 40%; inconclusive means no clear call, values can overlap the other calls;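 further: 0% = median of the plate's neutral control wells and 100% = double that signal; a rise in the Bmi1 reporter signal indicates esBAF inhibition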
* = called active by the depositor; u = inconclusive; x = no result given.

SMILES	MITF act	Wnt bcat act	FXN GAA850 act	AHR activator	esBAF inh
CSc1n[nH]c(-c2ccc(C(F)(F)F)cc2)n1	41	21	5	26	41*
C[C@@H]1CCCCO[C@@H](CN(C)S(C)(=O)=O)[C@H](C)CN([C@@H](C)CO)C(=O)c2cc(NC(=O)CCC(F)(F)F)ccc2O1	x	x	x	x	-10
C[C@@H]1CN([C@H](C)CO)C(=O)Cc2cc(NC(=O)CCN3CCOCC3)ccc2O[C@H]1CN(C)C(=O)NC1CCCCC1	x	x	x	x	2
O=C(NCCCn1ccnc1)c1noc2c1CCCC2	-12	5	4	48*	0
Cc1ccc(NC(=O)COC(=O)CCC(=O)c2cccs2)c(Br)c1	8	1	1	0	6
Cc1csc(=NC(=O)c2ccccc2)n1Cc1ccco1	14	-4	3	4	-5
Cc1sc2nc(CSc3nc4ccccc4s3)[nH]c(=O)c2c1C	x	-1	x	14	x
COc1cc(C#Cc2c(C=O)n(C)c3ccccc23)cc(OC)c1	-6	-1	2	33	-3
O=C(C[C@@H]1C=C[C@@H](NC(=O)C2CC2)[C@@H](CO)O1)NCc1ccncc1	x	x	x	x	-4
CN(C)C(=O)c1ccc(-c2ccc3c(c2)[C@@H]2[C@@H](CCN2S(=O)(=O)c2cn(C)cn2)[C@@H](CO)N3)cc1	x	x	x	x	7
O=C(Nc1ccc2c(c1)OCO2)Oc1ccccc1	19	x	3	88*	10
C[C@@H]1CN([C@@H](C)CO)C(=O)c2cc(NC(=O)NC3CCCCC3)ccc2O[C@@H](C)CCCCO[C@H]1CN(C)S(=O)(=O)c1cn(C)cn1	x	x	x	x	-2
CN1c2ccc(-c3cccc(C#N)c3)cc2[C@H]2[C@H](CCN2C(=O)C2CCC2)[C@@H]1CO	x	x	x	x	2
CCOC(=O)C1(Cc2ccccc2)CCCN(Cc2cnn(CC)c2)C1 (configuration not stated)	x	0	-1	1	x
COc1ccccc1NS(=O)(=O)c1cccc(NC(=O)Nc2ccccc2)c1	11	-3	1	9	x
CCOC(=O)c1c(C)oc2c1c(CN1CCN(C(=O)OCC)CC1)c(O)c1ccccc12	74	-1	2	50*	x
O=C(COC(=O)c1ccccc1)NCC1CCCO1 (configuration not stated)	8	x	0	3	49*
O=C(C[C@@H]1CC[C@H](NS(=O)(=O)c2ccccc2)[C@@H](CO)O1)NCc1ccccc1F	x	x	x	x	2
CCOC(=O)Cc1c(C)nc2c(-c3ccc(Cl)cc3)cnn2c1C	27	4	5	65*	4
COc1cc(OC)cc(C(=O)Nc2cccc3cccnc23)c1	5	0	1	50*	-2
CCCCn1nnnc1SCC(=O)Nc1ccc(N(C)C)cc1	x	-4	2	71*	0
N#CCC(=O)N/N=C\c1ccccc1OC/C=C/c1ccccc1	22	12	1	-1	64*
COc1ccc(-c2cc3ccccc3cn2)cc1	18	27	2	51*	-24
O=C(Nc1cccc(-c2nc3cccnc3s2)c1)c1ccc(Cl)nc1	-9	15	3	68*	8
Nc1c(C(=O)NC2CCCC2)sc2nc(-c3cccs3)ccc12	33	x	2	12	x
SMILES	MITF act	Wnt bcat act	FXN GAA850 act	AHR activator	esBAF inh
O=C(NCCCn1ccnc1)c1ccc(-c2ccccc2)cc1	3	3	3	15	14
Nc1n[nH]c(-c2cccc([N+](=O)[O-])c2)n1	-3	x	0	34	x
O=C(C[C@@H]1CC[C@@H]2[C@H](COC[C@@H](O)CN2Cc2cc(F)ccc2F)O1)NCc1ccccc1	x	x	x	x	-5
CCOC(=O)C(C)N1C(=O)S/C(=C/c2cc(C)n(-c3ccncc3)c2C)C1=O (configuration not stated)	0	1	5	-2	10
C=CCn1c(NCc2ccc3c(c2)OCO3)nc2ccccc21	24	x	4	43	27
CO[C@H]1CN(C)C(=O)c2cc(NS(C)(=O)=O)ccc2OC[C@@H](C)N(C(=O)CN(C)C)C[C@H]1C	x	x	x	x	-2
CCCCN1CCc2c([nH]c3ccc(C)cc23)C1=O	67	37*	2	-2	u
CCC(=O)N[C@@H]1CC[C@@H](CC(=O)NCCN2CCCCC2)O[C@@H]1CO	x	x	x	x	-3
Cc1ccc(NCC(=O)N=Nc2c(O)n(C)c3ccccc23)cc1	13	0	7	49*	x
CCOC(=O)c1sc(=NC(=O)CCSc2ccccc2)n(C)c1C	114*	26	4	1	x
O=C(OCc1nc2ccsc2c(=O)[nH]1)c1ccccc1	6	4	-1	4	x
O=C1/C(=C\c2ccc(Br)o2)Cc2ccccc21	12	41*	3	19	6
O=C(Cc1cccs1)NCc1cccc(Cl)c1	61	8	3	x	50*
O=C(O)c1cc(NN=C2CCN(Cc3ccccc3)CC2)ccc1Cl	28	1	7	15	51*
c1ccc(-c2ccc3c(n2)CCCN3Cc2ccccn2)cc1	x	35*	x	x	x
CC1(C)CN=c2s/c(=C\c3ccc(Cl)cc3)c(=O)n2C1	117*	-1	2	-16	13
Cc1nc(NCCc2ccccc2F)c(C#N)c(C)c1[N+](=O)[O-]	1	x	4	52*	3
CC(C)NC(=O)N(C)C[C@H]1Oc2ncc(-c3cncnc3)cc2C(=O)N([C@@H](C)CO)C[C@@H]1C	x	x	x	x	2
O=c1c2c3c(sc2nc2n1CCCCC2)CCCCC3	51	x	3	7	62*
O=C(Nc1ccc2c(c1)OCO2)c1cnccn1	44	-2	4	66*	x
COc1ccc(-n2nc3cc(C)c(N)c(Br)c3n2)cc1	x	3	7	49*	-1
CSc1nc2ccc(NC(=O)C3CCCO3)cc2s1 (configuration not stated)	u	49*	1	5	14
CC(=O)c1cc2c(=O)c3cc(C)ccc3oc2nc1C	56	x	3	-2	60*
COc1cccc(/C=N/NC(N)=S)c1OCc1ccccc1Cl	-13	4	-1	50*	x
C[C@@H]1CN([C@@H](C)CO)C(=O)c2cc(NS(C)(=O)=O)ccc2O[C@H]1CN(C)C(=O)Nc1cccc2ccccc12	x	x	x	x	0
Cc1cccc(C(=O)Nc2cccc(C(=O)NC3CCCC3)c2)c1	9	2	1	7	1
COc1cccc(C(=O)Nc2ccc3c(c2)OC[C@@H](C)N(C)C[C@H](C)[C@H](OC)CN(C)C3=O)c1	x	x	x	x	2
